Test results: PubChem BioAssay AID651591 (Broad Institute, 2012)
Entries with a potency or affinity are not part of this list. Active and inactive are the calls of the source.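 Rule for the calls: active = compounds lowering cell ATP signal whose fitted half-effect dose is at most a set limit; inconclusive = flat fit showing moderate signal loss, or unreliable curve fit; inactive = the rest, including signal increases.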

Assay: cytotoxicity in MITF-independent A375 cells – cell-based, CellTiter-Glo luminescence, dry powder, set 9, counter-screen for MITF modulator project, dose response (AID 651591)
Conditions: A375 melanoma viability, CellTiter-Glo ATP luminescence, 24 h; series mostly up to 35 µM

SMILES	outcome
NC1=C(NS(=O)(=O)c2ccc(Br)s2)C(=O)c2ccccc2C1=O	inactive
NC1=C(NS(=O)(=O)c2ccc(Br)cc2)C(=O)c2ccccc2C1=O	inactive
O=C1C=C(NS(=O)(=O)c2cccs2)C(=O)c2ccccc21	inactive
O=C1C=C(NS(=O)(=O)c2ccc(Br)cc2)C(=O)c2ccccc21	inactive
CC(C)N1CCN(C2=C(Nc3ccc(F)cc3F)C(=O)c3ccccc3C2=O)CC1	inactive
NC1=C(NS(=O)(=O)c2ccccc2)C(=O)c2ccccc2C1=O	inactive
O=C1C=C(NS(=O)(=O)c2ccccc2)C(=O)c2ccccc21	inactive
O=C1C(Nc2ccccc2)=C(c2ccccc2)C(=O)c2ccccc21	inactive
